The record followed here is article PMC7862700, “An all-to-all approach to the identification of sequence-specific readers for epigenetic DNA modifications on cytosine”.

Holding throughout (experiment): DAPPL (digital affinity profiling via proximity ligation, sequencing); 10 mM Tris-HCl pH 7.5, 50 mM NaCl, 1 mM DTT, 4% glycerol, room temperature, 30 min; GST-TFs on glutathione beads, 16-mer random dsDNA library, 0.1% formaldehyde crosslink after washing; high values mean tight binding
In one assay the target is T1, FEV (Homo sapiens, UniProt Q99581 1-238).
T1 sequence: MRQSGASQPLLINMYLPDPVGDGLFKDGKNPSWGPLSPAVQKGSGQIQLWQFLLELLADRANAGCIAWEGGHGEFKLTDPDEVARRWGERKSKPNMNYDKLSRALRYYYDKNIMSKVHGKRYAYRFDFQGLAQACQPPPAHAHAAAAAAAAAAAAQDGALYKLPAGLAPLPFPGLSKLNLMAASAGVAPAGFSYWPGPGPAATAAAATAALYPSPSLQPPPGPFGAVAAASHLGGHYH
The note with it: protein: recombinant; tags: N-terminal GST; dsDNA, one strand shown. An outline of the steps:
(§1)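 Binding signal is given per hexamer as its read frequency for a factor divided by its frequency in the tag-only sample. GST-fused human transcription factors were expressed in yeast, captured on glutathione beads, barcoded with DNA and pooled with that sample, then incubated with 200 nmole of a 16-mer random double-stranded DNA library in Tris/NaCl/DTT/glycerol buffer for 30 min at room temperature. The pools were then washed, crosslinked, proximity-ligated, amplified by PCR and sequenced on an Illumina NextSeq500.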

In the next assay the target is ETV5 (Homo sapiens, UniProt P41161 1-510). Conditions: protein: recombinant; tags: N-terminal GST; dsDNA, one strand shown. An outline of the steps: as §1
ETV5, sequence (P41161 whole entry): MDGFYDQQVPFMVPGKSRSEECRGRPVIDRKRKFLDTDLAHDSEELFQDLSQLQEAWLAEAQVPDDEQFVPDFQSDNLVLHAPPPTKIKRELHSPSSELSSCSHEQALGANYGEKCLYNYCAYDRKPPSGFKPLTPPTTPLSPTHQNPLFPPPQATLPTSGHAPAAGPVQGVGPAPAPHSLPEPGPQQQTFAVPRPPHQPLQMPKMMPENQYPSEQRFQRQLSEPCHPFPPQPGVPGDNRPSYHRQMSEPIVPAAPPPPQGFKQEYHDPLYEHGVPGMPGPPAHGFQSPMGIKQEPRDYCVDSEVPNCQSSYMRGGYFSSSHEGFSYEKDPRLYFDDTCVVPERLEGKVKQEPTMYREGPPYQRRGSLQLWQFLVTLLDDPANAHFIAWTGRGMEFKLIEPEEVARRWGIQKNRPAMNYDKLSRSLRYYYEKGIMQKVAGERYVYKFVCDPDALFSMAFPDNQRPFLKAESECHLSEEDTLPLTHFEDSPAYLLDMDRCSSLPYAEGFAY
The target in another assay is HSF1 (Homo sapiens, UniProt Q00613 1-529). The note with it: protein: recombinant; tags: N-terminal GST; chain copies: 3; dsDNA, one strand shown. An outline of the steps:
as §1

The next assay deals with T2, SPIC (Homo sapiens, UniProt Q8N5J4 1-248).
T2 sequence: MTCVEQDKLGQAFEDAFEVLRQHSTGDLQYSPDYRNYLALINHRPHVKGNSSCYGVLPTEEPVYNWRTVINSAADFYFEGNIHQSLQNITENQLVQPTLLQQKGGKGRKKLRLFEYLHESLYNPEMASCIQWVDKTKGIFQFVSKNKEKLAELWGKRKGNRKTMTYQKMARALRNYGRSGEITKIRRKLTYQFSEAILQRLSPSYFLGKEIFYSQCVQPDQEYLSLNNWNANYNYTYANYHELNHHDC
The note with it: protein: recombinant; tags: N-terminal GST; dsDNA, one strand shown. The method, boiled down: as §1

Another assay concerns the target ELF4 (Homo sapiens, UniProt Q99607 1-663). Conditions: protein: recombinant; tags: N-terminal GST; dsDNA, one strand shown. The method, boiled down:
as §1

Another assay concerns the target T3, ELK4 (Homo sapiens, UniProt P28324-2 1-405).
T3 sequence: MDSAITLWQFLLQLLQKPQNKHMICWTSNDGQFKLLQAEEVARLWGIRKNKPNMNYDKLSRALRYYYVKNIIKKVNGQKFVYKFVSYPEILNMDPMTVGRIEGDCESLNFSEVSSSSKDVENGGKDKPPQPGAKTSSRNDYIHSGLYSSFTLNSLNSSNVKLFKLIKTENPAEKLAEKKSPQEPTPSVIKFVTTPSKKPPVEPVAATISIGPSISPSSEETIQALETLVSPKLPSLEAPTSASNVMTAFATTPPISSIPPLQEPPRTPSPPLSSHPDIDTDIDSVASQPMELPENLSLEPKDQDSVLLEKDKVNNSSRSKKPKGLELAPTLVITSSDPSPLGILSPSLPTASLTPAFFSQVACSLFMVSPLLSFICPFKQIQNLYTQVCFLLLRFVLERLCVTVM
The note with it: protein: recombinant; tags: N-terminal GST; dsDNA, one strand shown. An outline of the steps: as §1

A further assay deals with T4, ETV2 (Homo sapiens, UniProt O00321 1-342).
T4 sequence: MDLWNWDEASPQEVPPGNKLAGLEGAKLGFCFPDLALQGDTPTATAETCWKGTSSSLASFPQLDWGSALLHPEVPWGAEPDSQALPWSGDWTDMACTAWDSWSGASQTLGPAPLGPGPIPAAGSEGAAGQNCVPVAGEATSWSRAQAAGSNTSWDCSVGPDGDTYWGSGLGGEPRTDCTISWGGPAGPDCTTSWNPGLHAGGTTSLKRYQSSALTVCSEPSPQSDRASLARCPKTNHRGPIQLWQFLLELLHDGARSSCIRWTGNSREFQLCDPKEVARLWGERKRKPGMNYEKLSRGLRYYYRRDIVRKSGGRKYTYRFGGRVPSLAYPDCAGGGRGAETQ
The note with it: protein: recombinant; tags: N-terminal GST; dsDNA, one strand shown. An outline of the steps:
as §1

The target of the next assay is T5, ELF3 (Homo sapiens, UniProt P78545 1-371).
T5 sequence: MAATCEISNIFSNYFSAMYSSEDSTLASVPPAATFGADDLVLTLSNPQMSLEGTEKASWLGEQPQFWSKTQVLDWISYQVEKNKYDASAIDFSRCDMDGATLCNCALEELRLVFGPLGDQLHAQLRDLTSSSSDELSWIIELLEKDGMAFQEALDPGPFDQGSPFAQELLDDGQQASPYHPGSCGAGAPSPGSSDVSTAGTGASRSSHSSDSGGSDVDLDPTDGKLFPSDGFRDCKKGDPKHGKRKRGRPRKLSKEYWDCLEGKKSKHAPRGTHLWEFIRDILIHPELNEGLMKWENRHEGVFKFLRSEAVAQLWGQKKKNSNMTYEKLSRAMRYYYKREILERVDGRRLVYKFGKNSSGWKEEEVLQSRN
The note with it: protein: recombinant; tags: N-terminal GST; dsDNA, one strand shown. The method, boiled down:
as §1

Another assay has as its target CRX (Homo sapiens, UniProt O43186 1-299). The note with it: protein: recombinant; tags: N-terminal GST; dsDNA, one strand shown. The method, boiled down: as §1
The next assay deals with ETV1 (Homo sapiens, UniProt P50549 1-477). The note with it: protein: recombinant; tags: N-terminal GST; dsDNA, one strand shown. An outline of the steps: as §1
ETV1, sequence (P50549 whole entry): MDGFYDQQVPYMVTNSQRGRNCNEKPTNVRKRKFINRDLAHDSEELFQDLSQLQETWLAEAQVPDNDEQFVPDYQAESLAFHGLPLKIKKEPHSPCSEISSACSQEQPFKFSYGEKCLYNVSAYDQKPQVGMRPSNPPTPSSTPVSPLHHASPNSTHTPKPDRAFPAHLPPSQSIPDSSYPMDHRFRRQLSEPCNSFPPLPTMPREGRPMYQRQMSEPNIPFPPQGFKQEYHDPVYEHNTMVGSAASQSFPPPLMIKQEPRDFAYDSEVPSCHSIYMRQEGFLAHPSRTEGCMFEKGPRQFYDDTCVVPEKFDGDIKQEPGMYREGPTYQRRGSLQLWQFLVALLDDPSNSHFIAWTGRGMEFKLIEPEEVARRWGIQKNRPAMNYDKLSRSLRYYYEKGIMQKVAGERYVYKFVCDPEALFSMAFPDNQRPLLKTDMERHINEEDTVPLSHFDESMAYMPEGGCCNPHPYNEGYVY
For a further assay, the target named is T6, ERF (Homo sapiens, UniProt P50548 1-548).
T6 sequence: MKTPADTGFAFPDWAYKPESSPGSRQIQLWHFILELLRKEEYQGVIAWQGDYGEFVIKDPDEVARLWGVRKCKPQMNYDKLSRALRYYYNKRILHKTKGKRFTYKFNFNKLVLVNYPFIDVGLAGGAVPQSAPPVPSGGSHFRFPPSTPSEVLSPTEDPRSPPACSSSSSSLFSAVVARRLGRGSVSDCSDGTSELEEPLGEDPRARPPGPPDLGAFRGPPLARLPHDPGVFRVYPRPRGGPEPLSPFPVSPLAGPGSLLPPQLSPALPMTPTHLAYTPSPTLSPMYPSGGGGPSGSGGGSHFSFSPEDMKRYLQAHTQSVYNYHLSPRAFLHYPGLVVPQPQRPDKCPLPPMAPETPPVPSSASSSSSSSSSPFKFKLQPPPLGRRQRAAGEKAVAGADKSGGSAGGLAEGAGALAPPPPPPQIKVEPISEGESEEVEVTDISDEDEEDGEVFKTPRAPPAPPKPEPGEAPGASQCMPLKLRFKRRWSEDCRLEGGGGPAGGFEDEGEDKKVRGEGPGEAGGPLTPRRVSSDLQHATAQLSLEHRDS
The note with it: protein: recombinant; tags: N-terminal GST; dsDNA, one strand shown. The method, boiled down:
as §1

The target of a further assay is T7, ETV3L (Homo sapiens, UniProt Q6ZN32 1-361).
T7 sequence: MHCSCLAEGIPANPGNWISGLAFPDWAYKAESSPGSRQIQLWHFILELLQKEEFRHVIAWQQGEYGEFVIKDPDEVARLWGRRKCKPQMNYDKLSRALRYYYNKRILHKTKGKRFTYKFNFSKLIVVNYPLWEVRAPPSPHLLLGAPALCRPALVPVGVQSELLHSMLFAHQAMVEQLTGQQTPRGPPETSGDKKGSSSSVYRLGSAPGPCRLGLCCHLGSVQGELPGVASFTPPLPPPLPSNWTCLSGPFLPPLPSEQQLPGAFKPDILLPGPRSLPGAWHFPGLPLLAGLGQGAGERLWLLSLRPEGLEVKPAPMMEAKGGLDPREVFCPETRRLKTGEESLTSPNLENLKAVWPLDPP
Conditions: protein: recombinant; tags: N-terminal GST; dsDNA, one strand shown. An outline of the steps:
as §1

Another assay concerns the target T8, ETS2 (Homo sapiens, UniProt P15036 1-469).
T8 sequence: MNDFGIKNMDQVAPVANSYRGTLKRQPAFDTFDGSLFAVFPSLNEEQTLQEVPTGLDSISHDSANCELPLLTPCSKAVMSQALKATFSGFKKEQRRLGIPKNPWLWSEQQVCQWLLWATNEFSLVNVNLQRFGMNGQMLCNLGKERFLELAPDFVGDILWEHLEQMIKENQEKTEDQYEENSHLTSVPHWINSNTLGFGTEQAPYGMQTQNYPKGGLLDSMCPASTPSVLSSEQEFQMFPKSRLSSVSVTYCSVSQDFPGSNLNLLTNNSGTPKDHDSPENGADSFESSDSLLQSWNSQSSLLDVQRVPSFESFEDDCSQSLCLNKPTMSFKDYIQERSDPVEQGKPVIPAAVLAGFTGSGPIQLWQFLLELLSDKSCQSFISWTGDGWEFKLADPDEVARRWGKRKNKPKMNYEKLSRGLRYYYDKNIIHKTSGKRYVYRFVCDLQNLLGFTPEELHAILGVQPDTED
The note with it: protein: recombinant; tags: N-terminal GST; dsDNA, one strand shown. The method, boiled down: as §1

A further assay deals with T9, SPDEF (Homo sapiens, UniProt O95238 1-335).
T9 sequence: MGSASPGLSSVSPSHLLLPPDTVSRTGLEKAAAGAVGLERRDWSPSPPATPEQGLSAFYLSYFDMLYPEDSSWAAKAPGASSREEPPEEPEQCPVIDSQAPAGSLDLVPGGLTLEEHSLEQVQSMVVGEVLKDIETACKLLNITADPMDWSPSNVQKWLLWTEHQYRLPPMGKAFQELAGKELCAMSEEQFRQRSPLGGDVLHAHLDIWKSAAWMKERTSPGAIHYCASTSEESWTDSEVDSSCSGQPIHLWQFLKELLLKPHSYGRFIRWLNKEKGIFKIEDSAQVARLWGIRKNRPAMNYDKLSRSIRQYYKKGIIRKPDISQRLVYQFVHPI
The note with it: protein: recombinant; tags: N-terminal GST; dsDNA, one strand shown. An outline of the steps: as §1

A further assay deals with T10, ETV7 (Homo sapiens, UniProt Q9Y603 1-341).
T10 sequence: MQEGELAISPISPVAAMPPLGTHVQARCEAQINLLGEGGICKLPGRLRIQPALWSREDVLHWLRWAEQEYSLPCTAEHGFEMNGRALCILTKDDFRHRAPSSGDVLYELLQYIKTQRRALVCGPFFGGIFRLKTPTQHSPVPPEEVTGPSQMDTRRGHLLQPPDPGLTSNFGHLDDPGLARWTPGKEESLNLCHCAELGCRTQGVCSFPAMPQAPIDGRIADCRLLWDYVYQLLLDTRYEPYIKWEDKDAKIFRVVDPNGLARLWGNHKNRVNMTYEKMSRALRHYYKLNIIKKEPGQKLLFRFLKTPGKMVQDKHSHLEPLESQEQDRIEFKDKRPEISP
Conditions: protein: recombinant; tags: N-terminal GST; dsDNA, one strand shown. The method, boiled down:
as §1

In the next assay the target is T11, ELF5 (Homo sapiens, UniProt Q9UKW6-2 1-255).
T11 sequence: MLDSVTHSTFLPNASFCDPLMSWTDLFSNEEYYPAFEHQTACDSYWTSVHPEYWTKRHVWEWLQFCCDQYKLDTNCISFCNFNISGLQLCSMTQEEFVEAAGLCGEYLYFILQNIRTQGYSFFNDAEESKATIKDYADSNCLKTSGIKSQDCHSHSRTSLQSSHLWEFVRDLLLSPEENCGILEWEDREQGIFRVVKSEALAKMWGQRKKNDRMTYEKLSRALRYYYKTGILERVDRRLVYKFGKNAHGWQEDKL
Conditions: protein: recombinant; tags: N-terminal GST; dsDNA, one strand shown. An outline of the steps: as §1

For a further assay, the target named is T12, ETV3 (Homo sapiens, UniProt P41162-2 1-143).
T12 sequence: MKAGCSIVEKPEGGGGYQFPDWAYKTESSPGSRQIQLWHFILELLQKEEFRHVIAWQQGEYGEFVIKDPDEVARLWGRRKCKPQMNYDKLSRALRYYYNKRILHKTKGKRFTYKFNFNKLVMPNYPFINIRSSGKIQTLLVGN
Conditions: protein: recombinant; tags: N-terminal GST; dsDNA, one strand shown. The method, boiled down: as §1

The target of another assay is ETV6 (Homo sapiens, UniProt P41212 1-452). The note with it: protein: recombinant; tags: N-terminal GST; dsDNA, one strand shown. An outline of the steps:
as §1

HSF1, sequence (Q00613 whole entry): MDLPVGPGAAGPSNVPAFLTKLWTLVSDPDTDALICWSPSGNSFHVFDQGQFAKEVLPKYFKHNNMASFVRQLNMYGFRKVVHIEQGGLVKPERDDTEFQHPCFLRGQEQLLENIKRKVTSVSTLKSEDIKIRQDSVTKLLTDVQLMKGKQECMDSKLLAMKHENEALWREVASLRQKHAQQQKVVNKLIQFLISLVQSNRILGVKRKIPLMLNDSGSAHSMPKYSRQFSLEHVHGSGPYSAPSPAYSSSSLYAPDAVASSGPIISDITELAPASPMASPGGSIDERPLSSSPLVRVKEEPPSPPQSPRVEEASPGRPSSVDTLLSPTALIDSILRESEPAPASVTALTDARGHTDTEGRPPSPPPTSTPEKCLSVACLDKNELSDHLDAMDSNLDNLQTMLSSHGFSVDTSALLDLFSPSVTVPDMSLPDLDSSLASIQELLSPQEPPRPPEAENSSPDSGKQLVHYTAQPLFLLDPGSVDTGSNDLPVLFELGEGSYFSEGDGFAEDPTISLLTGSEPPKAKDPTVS
ETV6, sequence (P41212 whole entry): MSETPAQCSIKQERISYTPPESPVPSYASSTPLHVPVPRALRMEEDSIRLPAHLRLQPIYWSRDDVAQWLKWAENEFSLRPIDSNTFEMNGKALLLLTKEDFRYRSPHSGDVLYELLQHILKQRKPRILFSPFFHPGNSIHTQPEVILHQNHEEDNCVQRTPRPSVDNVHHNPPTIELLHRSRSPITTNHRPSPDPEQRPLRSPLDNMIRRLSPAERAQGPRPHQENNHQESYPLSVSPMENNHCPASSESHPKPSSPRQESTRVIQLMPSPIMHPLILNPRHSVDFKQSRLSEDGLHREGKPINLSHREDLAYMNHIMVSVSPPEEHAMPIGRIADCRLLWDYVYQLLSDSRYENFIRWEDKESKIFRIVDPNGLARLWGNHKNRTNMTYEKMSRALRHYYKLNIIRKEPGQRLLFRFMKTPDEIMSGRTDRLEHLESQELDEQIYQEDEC
CRX, sequence (O43186 whole entry): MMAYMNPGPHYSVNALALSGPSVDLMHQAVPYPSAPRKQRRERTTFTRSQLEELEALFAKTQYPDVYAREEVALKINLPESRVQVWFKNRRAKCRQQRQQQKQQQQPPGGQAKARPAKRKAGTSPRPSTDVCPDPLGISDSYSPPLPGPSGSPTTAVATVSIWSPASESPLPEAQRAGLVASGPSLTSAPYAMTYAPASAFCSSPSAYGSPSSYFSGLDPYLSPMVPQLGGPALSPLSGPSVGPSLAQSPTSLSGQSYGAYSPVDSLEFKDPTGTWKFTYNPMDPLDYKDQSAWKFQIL
ELF4, sequence (Q99607 whole entry): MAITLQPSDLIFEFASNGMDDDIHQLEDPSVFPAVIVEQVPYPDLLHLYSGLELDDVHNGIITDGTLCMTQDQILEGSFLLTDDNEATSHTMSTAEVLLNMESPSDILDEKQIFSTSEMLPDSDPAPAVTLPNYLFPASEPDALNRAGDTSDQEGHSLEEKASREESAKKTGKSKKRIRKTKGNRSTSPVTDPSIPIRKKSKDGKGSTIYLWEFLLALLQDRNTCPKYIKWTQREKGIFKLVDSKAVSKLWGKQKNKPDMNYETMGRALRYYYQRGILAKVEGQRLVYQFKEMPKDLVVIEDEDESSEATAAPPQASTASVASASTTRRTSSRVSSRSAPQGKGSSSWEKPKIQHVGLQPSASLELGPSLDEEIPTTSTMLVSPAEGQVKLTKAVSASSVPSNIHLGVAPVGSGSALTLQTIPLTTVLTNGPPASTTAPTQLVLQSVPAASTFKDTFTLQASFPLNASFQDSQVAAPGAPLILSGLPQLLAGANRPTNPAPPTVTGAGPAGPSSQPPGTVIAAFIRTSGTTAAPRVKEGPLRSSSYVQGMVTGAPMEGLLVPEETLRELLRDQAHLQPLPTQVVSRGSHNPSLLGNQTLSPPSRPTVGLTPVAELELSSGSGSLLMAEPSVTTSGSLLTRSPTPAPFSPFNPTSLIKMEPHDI

In the case of CCCTTA, the binding signal in the assay with FEV was 1.24 fold enrichment (6-mer frequency, TF over GST control); in the assay with ETV5, 1.28 fold enrichment (6-mer frequency, TF over GST control); with HSF1, 1.28 fold enrichment (6-mer frequency, TF over GST control); with SPIC it was 1.31 fold enrichment (6-mer frequency, TF over GST control); with ELF4, 1.39 fold enrichment (6-mer frequency, TF over GST control); in the assay with ELK4, 1.21 fold enrichment (6-mer frequency, TF over GST control). In addition, the binding signal was 1.41 fold enrichment (6-mer frequency, TF over GST control) with ETV2; 1.29 fold enrichment (6-mer frequency, TF over GST control) with ELF3; 1.59 fold enrichment (6-mer frequency, TF over GST control) with CRX; 1.21 fold enrichment (6-mer frequency, TF over GST control) with ETV1; 1.32 fold enrichment (6-mer frequency, TF over GST control) with ERF; 1.41 fold enrichment (6-mer frequency, TF over GST control) with ETV3L. Further, the binding signal with ETS2 was 1.34 fold enrichment (6-mer frequency, TF over GST control); with SPDEF it was 1.38 fold enrichment (6-mer frequency, TF over GST control); in the assay with ETV7 it was 1.23 fold enrichment (6-mer frequency, TF over GST control); with ELF5, 1.2 fold enrichment (6-mer frequency, TF over GST control); with ETV3, 1.39 fold enrichment (6-mer frequency, TF over GST control); with ETV6, 1.24 fold enrichment (6-mer frequency, TF over GST control).
